# Rows were chosen to be rich in hits. Some 3.7% of all compounds tested hit in one or more screens of this group.
# tim23-1 inh = growth inhibitors of tim23-1 mutant yeast; S. cerevisiae tim23-1 growth, BacTiter-Glo luminescence, 24 h; inhibition, % at 20 µM; actives 1.3% (n = 330,000);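 active means growth inhibition of the mutant yeast at or above 50%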;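 further: temperature-sensitive mutant grown at 25 °C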
# NALP3 yeast inh = inhibitors of NALP3 inflammasome in yeast; Yeast reconstituted NLRP3/ASC/caspase-1, beta-gal luminescence, 24 h; actives 0.39% (n = 330,000); inhibition, % at 10 µM;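 active means inhibition of 50% or more; inactive means inhibition below 50%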
# tim10-1 inh = inhibits growth of tim10-1 mutant yeast; actives 2.2% (n = 330,000); AID 463190; inhibition, % at 20 µM; S. cerevisiae tim10-1 ts strain growth, BacTiter-Glo, 24 h;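 active means inhibition of at least 40%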;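 further: mutant grown at 25 °C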
# TIM10 inh = inhibits growth of TIM10 yeast strain | S. cerevisiae TIM10 strain growth, BacTiter-Glo luminescence, 24 h | actives 1.4% (n = 330,000) | inhibition, % at 10 µM | AID 463195;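 active means inhibition of 40% or more at the single tested concentration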;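 further: wild-type TIM10 isogenic control strain grown at permissive 25 °C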
# PfHsp90 set2 = growth inhibition of yeast expressing Plasmodium Hsp90 | AID 504621 | inhibition, % at 9.4 µM | S. cerevisiae expressing PfHsp90, BacTiter-Glo ATP, 48 h; yeast lacking PDR1 and PDR3 efflux regulators | actives 0.32% (n = 310,000);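 active means every replicate shows inhibition above about 80%, whatever the replicate mean, limit read from the data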
# tim10-1 confirm = confirmation of tim10-1 mutant yeast growth inhibitors; shares compounds with tim10-1 inh; S. cerevisiae tim10-1 ts strain growth, BacTiter-Glo, 24 h; inhibition, % at 20 µM; actives 56% (n = 7,400);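 active means inhibition of yeast growth at or above a set limit in either of two repeat tests at 20 µM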;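 further: tim10-1 mutant grown at permissive 25 °C to find synthetic lethal compounds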
# Hits are given with their value; i = inactive; nt = no result given.
SMILES,tim23-1 inh,NALP3 yeast inh,tim10-1 inh,TIM10 inh,PfHsp90 set2,tim10-1 confirm
COc1ccc(/C=C2\SC(=O)N(CCNC(=O)Cc3coc4cc(OC)ccc34)C2=O)cc1,i,i,i,i,i,nt
CCOC(=O)N1CCN(S(=O)(=O)N2CCCC(C(=O)NCc3ccc(OC)cc3)C2)CC1 (stereo not given),i,i,i,i,i,nt
CCOC(=O)C1(S(=O)(=O)c2ccc(Cl)cc2)CCN(Cc2ccc(C)cc2)CC1,i,i,50,i,i,i
CCc1nn(-c2ccccc2)c(=S)c2ccccc12,i,i,46,i,i,52
C=CC[n+]1c(/C=C/c2ccc(OC(C)=O)c(OC)c2)ccc2ccccc21,i,i,57,i,i,38
CCCn1nc(Oc2nc(N(C)C)nc(N(C)C)n2)ccc1=O,i,i,i,i,i,nt
Cc1cc(N2CCN(c3ccccc3Cl)CC2)n2cc(-c3ccccc3)nc2n1,i,i,42,i,i,49
Cc1ccc(S(=O)(=O)NN2C(=O)c3ccccc3NC2c2ccccn2)cc1 (stereo not given),i,i,i,i,i,nt
COCCNC(=O)c1c(N)n(CCC2=CCCCC2)c2nc3ccccc3nc12,i,i,43.0,i,i,i
O=C(Nc1ncc2c(n1)CC(c1cccc(Cl)c1)CC2=O)c1ccco1 (stereo not given),i,i,41,i,i,32
O=C(Cc1ccccc1Cl)Nc1cccc(S(=O)(=O)N2CCCCCC2)c1,i,i,i,i,i,nt
COCC(=O)Nc1sc2c(c1C(=O)OC)C(C(=O)OC)CC2 (stereo not given),i,i,43,i,i,i
Cc1cccc(N=c2c([N+](=O)[O-])nn(-c3ccc(Cl)cc3)n2O)c1,i,i,i,i,i,nt
CC(=O)Nc1ccc(S(=O)(=O)N(C)CC(=O)OCC(=O)NCc2ccco2)cc1,i,i,i,i,nt,nt
Oc1ccc(N=Nc2n[nH]c(-c3ccccc3)n2)cc1,i,i,i,i,i,nt
c1ccc2sc(-c3ccncc3)nc2c1,i,i,i,i,i,nt
O=C(CSc1nnc(-c2cccnc2)n1Cc1ccco1)c1ccc2ccccc2c1,i,i,45,i,nt,i
CCOc1cc(C2Nc3cccc4cccc(c34)N2)ccc1O,i,i,51,i,i,i
CC(=O)c1ccc(S(=O)(=O)N2CCN(CC(=O)NC(=O)NC3CCCCC3)CC2)cc1,nt,nt,nt,nt,i,nt
N=c1c2ccccc2nnn1-c1cccc(C(F)(F)F)c1,i,i,i,i,i,nt
O=C(CSC(=S)N1CCCCC1)N1N=CCC1c1ccccc1 (stereo not given),i,i,41.5,i,i,32.3
O=C(CC1CS(=O)(=O)CC1CC(=O)Oc1ccccc1F)Oc1ccccc1F (stereo not given),i,i,44,i,i,i
COc1cccc(-c2nnc3sc(-c4ccc(C)cc4)nn23)c1,i,i,i,i,nt,nt
CN(C)C(=O)N1CCN(S(=O)(=O)c2ccc3ccccc3c2)CC1,i,i,i,i,i,nt
O=C(COc1ccc([N+](=O)[O-])cc1)Nc1nc(-c2ccccn2)cs1,i,i,42,i,nt,i
SMILES,tim23-1 inh,NALP3 yeast inh,tim10-1 inh,TIM10 inh,PfHsp90 set2,tim10-1 confirm
Cc1cc(C)cc(NS(=O)(=O)c2ccc(-c3cnc(C4CC4)o3)cc2)c1,i,i,i,i,i,nt
O=C(CN1C(=O)/C(=C\C=C\c2ccccc2)SC1=S)Nc1ccc(F)cc1,i,i,40.1,i,i,i
Cc1ccc(/C=C/C(=O)N2CC(C)CC(C)C2)o1 (stereo not given),i,i,43,i,nt,i
COc1ccc(NC(=O)c2c(F)cccc2Cl)cc1S(=O)(=O)N1CCOCC1,i,i,i,i,nt,nt
CC1CCN(S(=O)(=O)c2ccc(NC(=O)Cc3cccs3)cc2)CC1,i,i,54.1,i,nt,36.5
Cc1ccc(S(=O)(=O)/N=C2/C=C(C3C(=O)CC(C)(C)CC3=O)C(=O)c3ccccc32)cc1,i,i,41,i,i,i
Cc1nc2ncnn2c(N2CCCC(C(=O)Nc3ccccc3Br)C2)c1C (stereo not given),i,i,i,i,i,nt
COC(=O)c1ccc(CSc2ncnc3sc(C)c(C)c23)o1,i,i,45.7,i,nt,37.0
COC(=O)c1ccc(Sc2nnnn2-c2ccccc2)c([N+](=O)[O-])c1,i,i,49.9,i,i,34.9
Cc1ccc(NC(=O)CC2CCCC2)c(Br)c1,i,i,i,i,i,nt
COc1ccc(-c2cc(=O)n(-c3ccc([N+](=O)[O-])cc3)[nH]2)cc1,i,i,50,i,i,38
Cc1cc(N2CCN(c3ccccc3)CC2)n2cc(-c3ccccc3)nc2n1,i,i,i,i,i,nt
COc1ccccc1-c1nnc2sc(C3CCCCC3)nn12,i,i,42.7,i,i,i
Cc1ccc(C)c(/C=N/Nc2nc3ccccc3c(=O)n2O)c1,i,i,i,i,nt,nt
CCc1nc2ccc(C(=O)NCCc3ccc(OC)c(OC)c3)cc2nc1CC,i,i,i,i,i,nt
Oc1c(CN2CCCC(C(F)(F)F)C2)cc(Cl)c2ccccc12 (stereo not given),i,i,42,i,i,i
COc1cc(/C=C/c2nnc3c4ccccc4ncn23)cc(OC)c1OC,i,i,44,i,i,i
CCOc1cccc(-c2nn3c(-c4ccco4)nnc3s2)c1,i,i,42.5,i,i,i
O=[N+]([O-])c1ccc(NC(=S)N2CCc3ccccc3C2)cc1,i,i,41.2,i,i,i
N#C/C(=C\c1cccc2ccccc12)c1nn(-c2ccccc2)c(N)c1C#N,i,i,i,i,nt,nt
CCN(CC)S(=O)(=O)c1ccc(N/N=C/c2ccc(O)cc2)nc1,i,i,42,i,i,34
CC(=O)c1c(O)cc(=O)n(-c2ccccc2)c1-c1ccc(C)cc1,i,i,i,i,i,nt
COc1ccc(OCc2cc(C(=O)N3CCN(C4CCCC4)CC3)no2)c(Cl)c1,i,i,43.3,i,i,32.6
COc1ccc(CC(=O)Oc2ccc(C#N)cc2)cc1,i,i,i,i,i,nt
O[C@@H]1CN(C2CCCCC2)CC[C@H]1N1CCN(CCc2ccccc2)CC1,i,i,i,i,i,nt
CC1=NOC(=O)/C1=C/c1ccc2c(c1)OCO2,i,i,i,i,i,nt
CN1C(=O)S/C(=C/c2cccnc2)C1=O,i,i,i,i,i,nt
CN(C(=S)NC1CCCCC1)C1(c2ccccc2Cl)CCCCC1=O (stereo not given),i,i,46,i,i,35

# From PubChem
